Assay outcomes deposited in PubChem by several laboratories.
ssDAF12 agonist – S. stercoralis DAF-12 activation, primary screen. HEK293 ssDAF-12/GRIP1 lit1-tk-luc reporter, luminescence; % of 3 µM dafachronic acid response. activation, % at 6.8 µM. hit rate 1% among 370,000. AID 652126;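 active = activation above the mean over all tested compounds plus 3 SD, cut at about 0.9% in these data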;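 also: 0% = DMSO-only wells and 100% = 3 µM delta7-dafachronic acid wells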
hgDAF-12 ag – hgDAF-12 agonism, primary luciferase screen; HEK293 GAL4-hgDAF12 UAS-luciferase reporter, agonist luminescence; normalized to butyrate control; activation, % at 6.8 µM; hit rate 1.8% among 370,000;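 active = activation above a cutoff set at the mean of all screened compounds plus 3 SD, cut at about 10% in these data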;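 also: 0% = DMSO wells and 100% = sodium butyrate wells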
hcDAF12 agonist – activators of H. contortus DAF-12 nuclear receptor; HEK293 hcDAF-12 lit1-tk-luc reporter, luminescence; 0% DMSO, 100% Δ7-dafachronic acid; activation, % at 6.8 µM; hit rate 1.4% among 370,000; AID 652067;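 active = activation above the mean of all tested compounds plus 3 SD, cut at about 5.5% in these data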;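 also: 100% = response to 3 µM Δ7-dafachronic acid high control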
PolyA inh – inhibitors of polyadenylation in S. cerevisiae | S. cerevisiae SKY197-pL101 polyadenylation reporter, beta-gal luminescence; efflux-impaired pdr1/pdr3 knockout yeast; score 100 = 6 SD above DMSO | activity score, % at 12 µM | hit rate 0.02% among 300,000;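 active = lowest replicate activity score at least 50, where 100 means six control SD above control mean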;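 also: yeast exposed to compound for 9 h at 30 °C; higher score means more reporter readthrough which indicates perturbed polyadenylation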
DAX1 inh-1 – blocks DAX1 repression of SF-1 activated StAR promoter. AID 652010. HEK293T StAR-luciferase reporter, SF-1/DAX-1 repression relief. inhibition, % at 6.8 µM. hit rate 1.1% among 370,000;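 active = inhibition above the mean over all tested compounds plus 3 SD, cut at about 3.6% in these data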;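 also: 0% = DAX-1 cells with DMSO and 100% = cells lacking DAX-1 with DMSO; higher inhibition means more luminescence from relief of DAX-1 repression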
DAX1 inh-2 – NR0B1 (DAX1) inhibition; HEK293 Gal4-DAX1 luciferase reporter, luminescence; hit rate 0.99% among 340,000; inhibition, % at 6.75 µM; AID 504766; P51843;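 active = inhibition above the mean over all tested compounds plus 3 SD, cut at about 4.2% in these data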;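 also: 0% = DAX1-transfected cells with DMSO and 100% = empty-vector control cells with DMSO; inhibition shows as a rise in luminescence from relieved DAX1 repression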
Target sequence (P51843 207-470 limits assumed): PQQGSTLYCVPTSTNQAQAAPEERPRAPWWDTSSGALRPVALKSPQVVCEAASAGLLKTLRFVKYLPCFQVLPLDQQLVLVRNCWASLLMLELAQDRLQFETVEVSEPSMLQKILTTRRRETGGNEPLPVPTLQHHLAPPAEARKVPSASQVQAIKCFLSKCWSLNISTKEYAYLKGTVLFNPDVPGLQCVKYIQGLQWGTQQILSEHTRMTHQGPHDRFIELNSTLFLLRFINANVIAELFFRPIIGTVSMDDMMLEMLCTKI
* = called active by the depositor; ? = inconclusive; . = no result shown. A selection: hits, their analogues and other compounds. The true share with any hit is near 4.1%.

SMILES	ssDAF12 agonist	hgDAF-12 ag	hcDAF12 agonist	PolyA inh	DAX1 inh-1	DAX1 inh-2
c1ccc(-n2cnc3ccccc32)cc1	-1	11*	-1	-18	1	2
COc1ccccc1NS(=O)(=O)c1ccc(C(=O)N2CCN(c3ccccn3)CC2)cc1	-1	-3	-3	.	-2	0
COc1ccc(-c2cc3nc4n(c(=O)c3s2)CCCCC4)cc1	0	10	5	-2	3	7.8*
O=C(c1ccccc1Cl)c1c(O)c2ccccc2oc1=O	-1	1	-1	-12	0	5.6*
CCC(=O)Nc1nc2c(OC)ccc(OC)c2s1	-1	-4	2	-5	-1	0
CCOC(=O)c1c(NC(=O)COC)sc(C)c1C	-1	-2	-2	-12	0	0
Cc1ccc(C)c(N2CCN(C(=O)c3nn(C)c4c3CS(=O)(=O)c3ccccc3-4)CC2)c1	-2	-2	-3	-12	-2	-2
Cc1ccc(NCc2nnc(SCC(N)=O)n2CC2CCCO2)c(C)c1 (stereo not drawn)	-1	2	-1	10	0	5.5*
COc1ccc(C(=O)N/N=C(\C)CC(=O)Nc2ccc3ccccc3c2)c(OC)c1	0	4	1	2	3	1
COc1ccc(C(=O)Nc2ccc3[nH]ccc3c2)cc1OC	-1	6	1	-3	2	3
COc1ccc(-n2nnc3c(SCC(=O)N4CCCc5ccccc54)ncnc32)cc1	-1	-4	-2	-7	1	6.3*
Cc1ccc(OCCNC(=O)[C@@H](Cc2ccccc2)NC(=O)[C@H]2O[C@@H](n3ccc(=O)[nH]c3=O)[C@H](O)[C@@H]2O)cc1C	-1	-2	-3	.	1	.
CC(=O)Nc1cc(C(=O)OCC(=O)c2ccccc2)ccc1C	0	12*	7.0*	-6	4	0
O=C(c1cc(COc2ccc(F)cc2F)on1)N1C[C@H]2CC[C@H]1C2	0	6	0	?	3	0
NC(=O)C1C(=O)c2ccccc2C1(C[N+](=O)[O-])c1ccccc1 (stereo not drawn)	0	-2	5.8*	.	1	0
COc1ccc2nc(N/C(N)=N/S(C)(=O)=O)nc(C)c2c1	0	1	-1	21	0	4.6*
CCOc1cc(/C=N/Nc2nc(Nc3ccccc3)nc(N3CCCCC3)n2)ccc1OCC(=O)O	-1	-1	-1	-16	0	0
Nc1ccc(N2CCN(c3cccc(Cl)c3)CC2)cc1	-1	0	0	-7	-1	0
Cn1nccc1C(=O)N1CCc2c([nH]c3ccccc23)C1c1ccc(F)cc1 (stereo not drawn)	1.0*	1	1	-18	0	0
COCCNC(=O)/C(C#N)=C/c1ccc(OCc2ccc(F)cc2)cc1	-2	13*	2	-21	-1	0
CCc1cccc(CC)c1NC(=S)NCc1nc2ccccc2[nH]1	0	1	2	16	0	5.4*
Clc1cccc(/C=N\Nc2nccs2)c1	0.9*	11*	4	-22	2	1
COCCCNC(=S)NNC(=O)c1cc(Cl)c(O)c(Cl)c1	-1	-1	-2	-4	0	3
COc1ccc(C(CNC(=O)c2cccc(S(=O)(=O)Nc3ccc(F)cc3)c2)N2CCCC2)cc1 (stereo not drawn)	0	-2	-2	.	3.6*	-1
COc1ccccc1CN1CCNC(=O)C1CC(=O)N(C)C1CCOCC1 (stereo not drawn)	-1	0	0	.	0	1
Cc1ccccc1-n1nc2c(c1NC(=O)c1ccc(S(=O)(=O)N(C)C)cc1)CSC2	-1	-2	5.9*	-3	1	0
COc1ccc(CCNCC(O)COc2ccc(OC)cc2C(C)(C)C)cc1 (stereo not drawn)	-1	1	0	10	0	0
CCOc1ccccc1Nc1cc(C)nc2nnnn12	1.0*	-1	1	6	0	0
CCCc1nc2nc(C)c(NS(=O)(=O)c3ccc(CC(C)C)cc3)c(=O)n2[nH]1	-1	2	0	0	0	4.3*
